Experimental data from PubChem BioAssay (NCI).
This is part of a sample that, as a whole, favours compounds with a hit. Of some 83,000 tested, about 20% had one in any assay.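 Testing used 96-well plates and a 48-hour single-concentration exposure. Example: -40 means 40% of the starting cells died.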 Values without a mark were called inactive. Active and inactive are the calls of the source. How the source made its calls: active means growth percent below 10; inactive means the rest.

What was measured:
Test in all cases: NCI-60 one-dose screen, 48 h (100 = growth as untreated, 0 = no growth, -100 = all killed)
HCT-15 colon = details: 10 µM unless noted
HT29 colon = details: 10 µM unless noted
SNB-75 CNS = details: 10 µM
SNB-19 CNS = details: 10 µM unless noted
U251 CNS = details: 10 µM unless noted
PC-3 prostate = details: 10 µM unless noted
SK-MEL-5 melanoma = details: 10 µM unless noted
UACC-62 melanoma = details: 10 µM unless noted
LOX IMVI melanoma = details: 10 µM unless noted
SK-MEL-28 melanoma = details: 10 µM unless noted
SK-MEL-2 melanoma = details: 10 µM unless noted
EKVX NSCLC = details: 10 µM unless noted
SN12C renal = details: 10 µM unless noted
UO-31 renal = details: 10 µM unless noted
TK-10 renal = details: 10 µM unless noted
ACHN renal = details: 10 µM unless noted
CAKI-1 renal = details: 10 µM unless noted
A498 renal = details: 10 µM unless noted
CCRF-CEM leukemia = details: 10 µM unless noted
MOLT-4 leukemia = details: 10 µM unless noted

Row | Structure (SMILES) | growth (HCT-15 colon) | growth (HT29 colon) | growth (SNB-75 CNS) | growth (SNB-19 CNS) | growth (U251 CNS) | growth (PC-3 prostate) | growth (SK-MEL-5 melanoma) | growth (UACC-62 melanoma) | growth (LOX IMVI melanoma) | growth (SK-MEL-28 melanoma) | growth (SK-MEL-2 melanoma) | growth (EKVX NSCLC) | growth (SN12C renal) | growth (UO-31 renal) | growth (TK-10 renal) | growth (ACHN renal) | growth (CAKI-1 renal) | growth (A498 renal) | growth (CCRF-CEM leukemia) | growth (MOLT-4 leukemia)
1 | Clc1ccc2c(NC3CCC(NC4CCCCC4)CC3)ccnc2c1 (stereo not drawn) | 29.6% | 7.7% (active) | 79.6% | 81.9% | 35.8% | 59.2% | 18.6% | -31.3% (active) | 35.6% | -10.5% (active) | 55.2% | 68.1% | 74.1% | 56.2% | 48.8% | 58.2% | 47.9% | 62.5% | 70.2% | 56.9%
2 | CCCCN(CCCC)c1ccc(C(=N)c2ccc(N(CCCC)CCCC)cc2)cc1 | -91.9% (active) | -81.1% (active) |  | -82.8% (active) | -92.9% (active) | -94.4% (active) | -97% (active) | -81.6% (active) | -97.2% (active) | 9.39% (active) | -79.1% (active) | -13.9% (active) | -94.1% (active) | -71.1% (active) | -83.9% (active) | -100% (active) | -37.6% (active) | -25.7% (active) |  | 
3 | COc1ccncc1S(=O)(=O)NC(=O)Nc1ccc(Cl)c(Cl)c1 | 101% | 102% | 78.3% | 96.8% | 94.9% | 91.9% | 120% | 66.7% | 64.9% | 120% | 92.9% | 84.7% | 94.5% | 66.7% | 113% | 85.2% | 84.4% | 96.3% | 81.7% | 83.5%
4 | Cc1nn(-c2ccc(Cl)cc2)c2ncnc(N/N=C/c3cccc([N+](=O)[O-])c3)c12 | 100% | 90.7% | 99.2% | 96.4% | 82.3% | 39% | 105% | 109% | 93.4% | 105% | 99% | 84% | 101% | 72.3% | 93.3% | 108% | 76.4% | 85.5% | 20.5% | 15.4%
5 | COC(=O)c1nc(-c2ccccc2)oc1S(=O)(=O)N1CCN(c2cccc(Cl)c2)CC1 | 65.5% | 50.8% |  | 63.6% | 72.2% | 82% | 99.3% | 79.7% | 44.3% | 88.3% | 90% | 93.4% | 74.5% | 62.9% | 89.4% | 84.8% | 32.6% | 111% | 4.91% (active) | 39.3%
6 | O=C(NCCCNc1nccc(-n2ccc3cccnc32)n1)c1c(F)cccc1F | 99.9% | 104% |  | 95.7% | 102% | 96.8% | 99.2% | 97.6% | 102% | 111% | 114% | 93.4% | 99.4% | 92% | 116% | 94.6% | 86.3% | 103% | 101% | 99.2%
7 | Cc1c(C(N)=O)sc2c1c(=O)n(Cc1ccccc1)c1nnc(Nc3ccccc3)n21 | 96.1% | 94.3% |  | 101% | 97.2% | 96.9% | 105% | 92.5% | 93.5% | 109% | 103% | 94.1% | 99.2% | 67.9% | 113% | 96.4% | 82% | 110% |  | 
8 | CN(C)CCOC(=O)Nc1ccccc1Cl | 103% | 110% |  | 104% | 108% | 93.5% | 104% | 110% | 101% | 115% | 118% | 115% | 104% | 86.6% | 106% | 108% | 97.7% | 112% | 93.4% | 99.2%
9 | Clc1ccc(-c2nc3ccccc3s2)cc1Cl | 96.6% | 97.2% |  | 93.6% | 86.9% | 89% | 89.8% | 88.2% | 88.4% | 106% | 94.8% | 85.3% | 92.3% | 72.3% | 81.5% | 93.3% | 83.9% | 77% |  | 
10 | O=C(/C=C\c1cccc([N+](=O)[O-])c1)/C=C/c1cccc([N+](=O)[O-])c1 | 73.5% | 9.81% (active) | 94.3% | 94.5% | 22.6% | 82.1% | 100% | 78.1% | -89.7% (active) | 102% | -38.1% (active) | 107% | 98.1% | 71.1% | 89.9% | 89.6% | 94.2% | 90.4% | 74.4% | 94.3%
11 | Cc1nn(-c2ccc([N+](=O)[O-])cc2)c2ncnc(NCCc3ccccc3)c12 | 95.4% | 103% | 87.9% | 97.2% | 102% | 88.7% | 104% | 90.5% | 103% | 106% | 110% | 52.6% | 102% | 79.7% | 108% | 99.8% |  | 81.7% | 100% | 64.7%
12 | COc1cc2c(cc1OCCCN1CCN(CCCn3c4ccccc4c4ccccc43)CC1)N=C[C@@H]1CCCN1C2=O | -44.6% (active) | -17.2% (active) | -98.9% (active) | -49.8% (active) | -99.1% (active) | -64.7% (active) | -100% (active) | -87.3% (active) | -91.2% (active) | -98.3% (active) | -78.1% (active) | -86.8% (active) | -47.9% (active) | -91.7% (active) | -79.6% (active) | -100% (active) | -75% (active) | -96.9% (active) | -11.4% (active) | -39.6% (active)
13 | COc1cc(C2NN=C3c4ccccc4CCC32)cc(OC)c1OC (stereo not drawn) | 72.4% | 105% | 59.8% | 79.3% | 94.7% | 75.2% | 72.2% | 69.8% | 82.4% | 101% | 76.9% | 72.6% | 77.7% | 41.4% | 94.1% | 80.3% | 65% | 89.6% | 1.98% (active) | 60.5%
14 | O=c1ccn(-c2ncnc3nc[nH]c23)cc1 | 102% | 109% | 80.6% | 98.4% | 95.5% | 96.6% | 114% | 92.8% | 96.3% | 94.6% | 90.9% | 91.4% | 90.3% | 67% | 86.4% | 99.3% | 74.6% | 87.6% | 89.7% | 96%
15 | O=C(Nc1ccc(NCCN2CCOCC2)nc1)c1ccc([N+](=O)[O-])cc1 | 105% | 101% |  | 106% | 102% | 98.5% | 98.7% | 94.6% | 102% | 115% | 108% | 87.2% | 107% | 96.2% | 114% | 109% | 99% | 92.5% | 101% | 118%
16 | C=COC(=O)CCCCCCCCC | 113% | 100% |  | 97.6% | 105% | 102% | 107% | 99.2% | 98.5% | 106% | 108% | 94.1% | 106% | 85.7% | 109% | 104% | 92.8% | 96.4% |  | 
